Sampled rows, rich in hits. Any-hit rate of the full collection: about 21%.
FBPA Giardia inh: blocks Giardia fructose-bisphosphate aldolase activity. purified Giardia FBPA. Potency, µM (highest dose often 59.6 µM), without a hit: at the highest dose activity, negative = inhibition, usual class: inhibitors. A8B2U2. 290,000 tested, 0.71% active; note: potency is the fitted concentration of half-maximal effect; % is set by controls: 0 for no effect and ±100 for the full control effect; nearly all actives have a fitted effect of over 55% in size
Target sequence (A8B2U2 whole entry, looked up): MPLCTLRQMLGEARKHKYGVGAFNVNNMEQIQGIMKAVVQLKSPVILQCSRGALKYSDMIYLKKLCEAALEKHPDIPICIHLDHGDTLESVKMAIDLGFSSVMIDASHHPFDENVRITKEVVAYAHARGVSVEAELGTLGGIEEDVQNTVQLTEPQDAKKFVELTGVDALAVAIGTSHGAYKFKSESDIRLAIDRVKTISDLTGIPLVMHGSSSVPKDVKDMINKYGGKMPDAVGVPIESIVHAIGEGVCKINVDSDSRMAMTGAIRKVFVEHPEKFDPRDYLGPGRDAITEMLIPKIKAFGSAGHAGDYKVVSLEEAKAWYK
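Giardia FBPA (40 nM reagent) was preincubated 10 min at RT with compound (up to 57.5 uM final), then substrate plus GAPDH/TPI/NAD/arsenate coupling system with diaphorase/resazurin was added; resorufin fluorescence (525/598 nm) was read after 20 min.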
Shiga inhibitor: blocks Shiga toxin action in Vero cells; Vero cells, Shiga toxin protein synthesis inhibition reporter; 290,000 tested, 9.2% active; inhibition, % at 38.7 µM; in the data active = inhibition mostly above about 28%, no sharp cut-off; inactive = mostly below about 43%; note: 0% is about no effect
Pf growth 96h: inhibits malaria parasite growth, 96 h; P. falciparum luciferase reporter growth, 96 h; Potency, µM (doses to about 28.7 µM), without a hit: top-dose activity change, negative = inhibition, actives largely listed as inhibitors; 320,000 tested, 6.9% active; AID 504834; note: potency is the fitted concentration of half-maximal effect; % is set by controls: 0 for no effect and ±100 for the full control effect
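Delayed-death screen, second-generation endpoint: infected erythrocytes, 2% hematocrit, 0.05% parasitemia final; 96 hours at 37 C, 5% CO2; luciferase detection reagent; luminescence decrease equals reduced growth.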
Pf growth 48h: P. falciparum growth inhibition at 48 hours (one generation). P. falciparum luciferase growth in erythrocytes, 48 h. Potency, µM (doses to about 28.7 µM), for the others: top-dose activity change, negative = inhibition, actives largely listed as inhibitors. 310,000 tested, 5.9% active; note: potency is the fitted concentration of half-maximal effect; % is set by controls: 0 for no effect and ±100 for the full control effect
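Luciferase-expressing parasites in RBCs, 2% Hct / 0.1% parasitemia final; RPMI 1640 + 0.5% Albumax; 37 C, 5% CO2, one generation; luminescence read-out, lower signal = inhibition.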
NS1 inh: influenza NS1 inhibition; Potency, µM (titrated, usually from 46.1 µM), for the others: at the highest dose activity, positive = more growth; 270,000 tested, 0.4% active; calls by dose curve; note: potency is the fitted concentration of half-maximal effect; actives are rising curves; nearly all actives have a fitted effect of over 50% in size
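S. cerevisiae expressing influenza A NS1, grown in glucose, washed, then diluted 1:100 into pH 6.0 -URA galactose medium with 23 nl compound. Growth recovery read as OD600; NS1-free strain serves as control.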
CHX counter: affects cycloheximide protein synthesis inhibition readout, counter-screen; max response, %; 300,000 tested, 12% active; cell reporter, cycloheximide protein synthesis inhibition counterscreen; in the data active = max response mostly above about 13%, no sharp cut-off; inactive = mostly below about 14%; note: read at 38.3 µM for the half of the compounds with a filed dose; 0% is about no effect
Active calls of the source: *; [ ] = another dose, or the depositor's remark. Unless noted, calls come from the whole dose curve; as a rule, active = well fitted curve in the direction sought with a large enough effect; inconclusive = small, poorly fitted or top-dose-only effect, or another doubt; inactive = no such curve, though single readings can be large; an effect the other way counts as inactive or inconclusive.

Screening O=C(NCc1cccs1)Nc1cccs1 returned FBPA Giardia inh -5.0%[12.9 µM], Shiga inhibitor 33.4*, Pf growth 96h 40.9%, Pf growth 48h 45.8%, NS1 inh inconclusive and CHX counter 38.1*.
For Cc1ccc(C2=N/C(=C\c3ccc(F)cc3)C(=O)N2)cc1 the results were Pf growth 96h -23.2% and Pf growth 48h -3.4%.
COc1ccc2c(c1)C(=O)[C@H](OC(=O)NCc1ccco1)[C@@H](c1ccc(OC)c(Br)c1)O2 was read as FBPA Giardia inh -1.1%.
`O=C(NCc1ccccn1)c1nc(Cn2ccc([N+](=O)[O-])n2)no1` gave FBPA Giardia inh -12.1%, Shiga inhibitor -4.2, Pf growth 96h 293.5%, Pf growth 48h 14.0%, NS1 inh 9.9% and CHX counter -1.8.
`Cc1cccc(C)c1NC(=O)c1ccc(-c2ccc(Cl)cc2Cl)o1` gave FBPA Giardia inh -11.3%, Shiga inhibitor -13.8, Pf growth 96h inconclusive, Pf growth 48h inconclusive, NS1 inh -7.2% and CHX counter 1.1.
`CCc1cccc2c(C#N)cn(CCOc3ccccc3OC)c12` gave FBPA Giardia inh -5.7%, Shiga inhibitor 11.6, Pf growth 96h -14.0%, Pf growth 48h inconclusive, NS1 inh -3.9% and CHX counter -1.9.
For O=c1c(-c2ccccc2)coc2cc(O)cc(O)c12 the results were FBPA Giardia inh 19.9µM*.
Screening FC(F)(F)c1cc(-c2ccco2)nc(NCc2cccnc2)n1 returned FBPA Giardia inh 1.7%, Shiga inhibitor -17.9, Pf growth 96h inconclusive, Pf growth 48h 11.7µM*, NS1 inh -54.2% and CHX counter 0.5.
COc1ccccc1CC(NC(C)=O)C(=O)NC1CCN(C(=O)Nc2cccc(F)c2)CC1 (configuration not stated) was read as FBPA Giardia inh 10.7%, Shiga inhibitor -2.0, Pf growth 96h 1.31µM*, Pf growth 48h -20.5%, NS1 inh -3.0% and CHX counter -2.8.
Screening COc1ccc(CCNC(=O)c2cc(C(=O)c3cc(Cl)ccc3O)cn(CCc3ccc(OC)cc3)c2=O)cc1 returned FBPA Giardia inh -6.7%, Shiga inhibitor 15.5, Pf growth 96h 0.522µM*, Pf growth 48h 1.65µM*, NS1 inh 0.8% and CHX counter 13.1.
`CCOc1ccccc1NC(=S)NCCc1ccccc1` gave FBPA Giardia inh -7.5%, Shiga inhibitor 17.4, Pf growth 96h -26.7%, Pf growth 48h 0.6% and CHX counter 10.4.
CCC(=O)c1ccc(OCc2ccc(C(=O)OC)cc2)cc1 was read as FBPA Giardia inh 5.9%, Shiga inhibitor 100.1*, Pf growth 96h -14.2%, Pf growth 48h 289.8%, NS1 inh 11.7% and CHX counter 113.0*.
Screening COc1ccc(CN2CCCC(C(=O)Nc3cccc(-n4cccn4)c3)C2)cc1 (configuration not stated) returned Shiga inhibitor 3.4, Pf growth 96h -11.8%, Pf growth 48h inconclusive, NS1 inh -6.9% and CHX counter -2.2.
For O=C(CSc1nnc(NC2CCCCC2)s1)Nc1ccc2c(c1)C(=O)c1ccccc1C2=O the results were FBPA Giardia inh -7.8%, Shiga inhibitor 65.6*, Pf growth 96h -26.1%, Pf growth 48h -50.6%, NS1 inh -0.7% and CHX counter 42.3*.
CCOc1ccc(C(=O)NCc2ccccn2)cc1 was read as FBPA Giardia inh 1.1%, Shiga inhibitor 7.0, Pf growth 96h 37.7%, NS1 inh 5.6% and CHX counter 10.8.
Screening N#Cc1ccc(C23CC4CC(CC(C4)C2)C3)[nH]c1=O returned FBPA Giardia inh -3.6%, Shiga inhibitor 18.4, Pf growth 96h 3.7µM*, Pf growth 48h inconclusive, NS1 inh 6.6% and CHX counter 11.7.
`COc1cccc(CNc2nc(-c3cccnc3)nc3ccccc23)c1` gave FBPA Giardia inh -7.2%, Shiga inhibitor -10.0, Pf growth 96h inconclusive, Pf growth 48h -10.3% and CHX counter -5.0.
For CC(/C=N/NC(=O)Cn1cnc2ccccc21)=C\c1ccccc1 the results were FBPA Giardia inh 1.1%, Shiga inhibitor -8.6, Pf growth 96h 0.0%, Pf growth 48h -17.9%, NS1 inh 0.6% and CHX counter -3.8.
Screening CC1CCN(CCCCOc2ccc([N+](=O)[O-])cc2)CC1 returned FBPA Giardia inh inconclusive, Shiga inhibitor -22.6, Pf growth 96h inconclusive, Pf growth 48h inconclusive, NS1 inh -9.8% and CHX counter -3.2.

Bioassay records (PubChem)
